Inconclusive results are not listed. Calls of active or inactive are those of the source. Calls follow the shape of the dose curve; as a rule, active = well fitted inhibition curve with a large enough effect; inconclusive = small, poorly fitted or top-dose-only effect; inactive = no such curve, though single readings can be large or run the other way.
% is scaled to controls: 0 for no effect and ±100 for the full control effect.

The test system of the assay is Zika virus NS2B-NS3 protease (unlinked complex). Description: Primary screen GU Rhodamine qHTS for Zika virus inhibitors: Unlinked NS2B-NS3 protease assay (AID 1347159). Also: nearly all actives have a fitted effect of over 60% in size. To be noted: Recombinant ZIKV NS2B-NS3 protease, Rhodamine110 substrate fluorescence; series mostly up to 107 µM; activity change, negative = inhibition: at the top concentration. In outline: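 Noncovalent NS2B hydrophilic domain–NS3 protease domain complex (25 nM) preincubated 15 min at room temperature with compounds (up to 114 microM) in 10 mM Tris-HCl pH 8.0, 0.01% Tween 20; 1.5 microM Rhodamine110 substrate added, fluorescence change over 15 min fitted to Hill equation.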
For orientation: Quantitative high-throughput screening tests each substance at several concentrations.
Consider `C=CC(C)(O)CC/C=C(\C)C(=O)O[C@H]1[C@H](O)[C@@H](CO)O[C@@H](OC(=O)[C@]23CCC(C)(C)CC2C2=CCC4[C@@]5(C)CC[C@H](O[C@@H]6O[C@H](CO[C@@H]7OC[C@H](O)[C@H](O)[C@H]7O[C@@H]7OC[C@@H](O)[C@H](O)[C@H]7O)[C@@H](O)[C@H](O)[C@H]6O)C(C)(C)C5CC[C@@]4(C)[C@]2(C)CC3)[C@@H]1OC1OC(C)C(O[C@@H]2OC[C@@H](O)[C@H](O[C@@H]3OC[C@@H](O)[C@H](O)[C@H]3O)[C@H]2O)C(O)C1O` (some centres undefined), for which the activity change, negative = inhibition was 50.7% [at 19.1 µM] (inactive).

On to `CN1C(=O)c2ccccc2NC(=O)[C@]12O[C@@H]2c1ccccc1`, for which the “activity change, negative = inhibition” value is 9.84% (inactive).

For the molecule `CN[C@H]1[C@H](O)[C@H](O[C@@H]2[C@@H](O)[C@H](O[C@H]3O[C@H]([C@H](C)O)[C@@H](O)[C@H](O)[C@H]3N)[C@@H](N)C[C@H]2N)OC[C@@]1(C)O`, the “activity change, negative = inhibition” value is 3.09% (inactive).

Consider `CC(C)[C@@H](CN1CC[C@@](C)(c2cccc(O)c2)[C@@H](C)C1)NC(=O)[C@H]1Cc2ccc(O)cc2CN1`, for which the “activity change, negative = inhibition” value was 49.2% (inactive).

Consider `CCN1C[C@]2(COC(=O)c3ccccc3N3C(=O)C[C@H](C)C3=O)CC[C@H](OC)[C@@]34[C@@H]5C[C@H]6[C@H](OC)[C@@H]5[C@](O)(C[C@@H]6OC)[C@](O)([C@@H](OC)[C@H]23)[C@@H]14`, for which the “activity change, negative = inhibition” value is -12.1% (inactive).

Regarding `CC(CCc1ccc(O)cc1)O[C@@H]1O[C@H](CO[C@H]2OC[C@](O)(CO)[C@H]2O)[C@@H](O)[C@H](O)[C@H]1O` (some centres undefined), the “activity change, negative = inhibition” value was 19% [at 57.1 µM] (inactive).

Take `COC(=O)N1CCN(C(=O)Cc2ccc(Cl)c(Cl)c2)[C@@H](CN2CCCC2)C1`: the “activity change, negative = inhibition” value is 19.9% (inactive).

On to `Cn1ncnc1COc1nn2c(-c3c(F)cccc3F)nnc2cc1C1CCC1`, for which the “activity change, negative = inhibition” value is 4.73% (inactive).

Turning to `CN1[C@H]2C[C@H](OC(=O)[C@H](CO)c3ccccc3)C[C@@H]1[C@@H](O)C2`, the “activity change, negative = inhibition” value was -18.4% (inactive).

As for `COc1cc(C(=O)O[C@H]2[C@@H]3C=CO[C@@H](O[C@@H]4O[C@H](CO)[C@@H](O)[C@H](O)[C@H]4O)[C@@H]3[C@@]3(CO)O[C@@H]23)ccc1O`, the “activity change, negative = inhibition” value was 15.8% [at 57.1 µM] (inactive).

In the case of `CC(C)=C1CC[C@]23CO[C@H](C2)[C@@](O)(C(=O)O)CCC13` (some centres undefined), the “activity change, negative = inhibition” value was -26.3% (inactive).

For the molecule `COC(=O)[C@@]12C(=O)C(C)C(=O)[C@]1(C)C(C)=C[C@H]1[C@]3(C=O)CC[C@H](OC(C)=O)C(C)(C)[C@H]3CC[C@@]12C` (some centres undefined), the “activity change, negative = inhibition” value was -4.54% [at 57.1 µM] (inactive).

As to `COC1=CC(=O)O[C@@H](/C=C/c2ccccc2)C1`, the “activity change, negative = inhibition” value is 10.2% (inactive).

`Oc1ccc2c3c1O[C@H]1[C@H](N(CCCl)CCCl)CC[C@@]4(O)[C@@H](C2)N(CC2CC2)CC[C@]314`: the activity change, negative = inhibition was -3.74% [at 19.1 µM] (inactive).

As for `N#C[C@@H](O[C@@H]1O[C@H](CO[C@@H]2O[C@H](CO)[C@@H](O)[C@H](O)[C@H]2O)[C@@H](O)[C@H](O)[C@H]1O)c1ccccc1`, the “activity change, negative = inhibition” value is 0.396% [at 57.1 µM] (inactive).

In the case of `C[C@]12CC[C@@H](O)C[C@H]1CC[C@@H]1[C@@H]2CC[C@]2(C)C(=O)CC[C@@H]12`, the “activity change, negative = inhibition” value is 209% (inactive).

Regarding `CCCCCCn1c(=O)c(C(=O)Nc2ccc(C(=O)OCCC)cc2)c(O)c2ccccc21`, the activity change, negative = inhibition is -4.23% [at 19.1 µM] (inactive).

`C[C@@](O)(COc1ccc(C#N)cc1)C(=O)Nc1ccc(C#N)c(C(F)(F)F)c1`: the “activity change, negative = inhibition” value was -8.39% (inactive).

`COc1ccccc1CN[C@H]1C2CCN(CC2)[C@H]1C(c1ccccc1)c1ccccc1`: the “activity change, negative = inhibition” value is 35.3% (inactive).

Take `OC1(c2ccc(Cl)cc2)c2ccccc2C2=NCCN21` (centres undefined): the “activity change, negative = inhibition” value was 24.6% (inactive).

Take `C1=C2CCCN[C@H]2[C@@H]2C[C@H]1[C@H]1CCCCN1C2`: the “activity change, negative = inhibition” value is -0.56% (inactive).

Regarding `Clc1ccc(N2C[C@H]3CC[C@@H](C2)N3)nn1`, the “activity change, negative = inhibition” value is -26.5% (inactive).

On to `CC(=O)OC1CC(O)C(C)(C)C2CC(OC(C)=O)C3(C)C(CCC4(C)C(c5ccoc5)C(=O)C5OC543)C12C` (centres undefined), for which the “activity change, negative = inhibition” value was 6.4% [at 57.1 µM] (inactive).

On to `CN1C(=O)c2ccccc2NC(=O)C1Cc1ccccc1` (centres undefined), for which the “activity change, negative = inhibition” value was 0.117% (inactive).

For `COC1CC(O[C@H]2CC[C@@]3(C)C(=CCC4C3C(O)[C@@H](O)[C@]3(C)[C@@H](C(C)=O)CC[C@]43O)C2)OC(C)C1OC1CC(OC)C(OC2OC(C)C(O)C(O)C2O)C(C)O1` (some centres undefined), the “activity change, negative = inhibition” value is 10.7% [at 32.5 µM] (inactive).

As to `Cc1cc(C(=O)CN2CCCC2)c(C)n1-c1ccc(F)cc1`, the Potency result was “inactive”.

For `CN(C(=O)Cc1ccccc1)C(CN1CCCC1)c1ccccc1` (centres undefined), the “activity change, negative = inhibition” value is 27.4% (inactive).

Turning to `CCC(C)(C#N)O[C@@H]1O[C@H](CO)[C@@H](O)[C@H](O)[C@H]1O` (some centres undefined), the “activity change, negative = inhibition” value was 2.56% (inactive).

For the molecule `CCOc1ccccc1-n1c(C(C)N2CCN(C(=O)COc3ccc(Cl)cc3)CC2)nc2ccccc2c1=O` (centres undefined), the “activity change, negative = inhibition” value is -2.07% (inactive).

The record behind these values is PubChem BioAssay (NCATS).
